The source made the active and inactive calls. Unless noted, the rule behind the calls is not given here.
How the values were obtained:
[1] = compounds binding Alexa647 anti-His antibody – biochemical, small-molecule microarray, 635 nm fluorescence, artefact control for SMM control protein annotation, primary screen (AID 1128); settings: higher = more signal;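 note: score merges feature fluorescence with signal-to-noise for each printed compound spot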
[2] = tested on: Human papillomavirus type 1a E7 protein (residues 1-88); assay: HPV1a E7 small-molecule binders, primary screen, biochemical, small-molecule microarray, residues 1-88, 635 nm (AID 1129); settings: small-molecule microarray binding, fluorescence 635 nm; higher = more signal
[3] = target: Focal adhesion kinase 1 (Homo sapiens) (UniProt Q05397); assay: PTK2 protein binding on printed compound slides – biochemical, small-molecule microarray, 635/667 nm fluorescence, BSA, DTT, primary screen (AID 1130); settings: 635 nm fluorescence, higher = more signal;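 note: composite of spot emission at 667 nm and signal to noise over triplicate slides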
[4] = tested on: Fibrinogen (Alexa647-labelled); assay: Alexa647-fibrinogen binding to printed small molecules – biochemical, small-molecule microarray, 635/667 nm fluorescence, artefact control for SMM control-protein annotation, profiling panel (AID 1131); settings: fibrinogen-A647 binding fluorescence, higher = more signal;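 note: z-score merges 667 nm fluorescence with per-spot signal-to-noise over triplicate slides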
[5] = target: Follistatin (Homo sapiens) (UniProt P19883); assay: FST protein binding to printed compounds – biochemical, small-molecule microarray, 635/667 nm fluorescence, primary screen (AID 1132); settings: 635 nm fluorescence, higher = more signal
[6] = target: Fibroblast growth factor 2 (Homo sapiens) (UniProt P09038); assay: basic fibroblast growth factor binding to printed compounds – biochemical, small-molecule microarray, 635/667 nm fluorescence, primary screen (AID 1133); settings: FGF2, fluorescence 635/667, higher = more signal
[7] = JC-1 mitochondrial potential readout, lung cancer cells – cell-based, A549, JC-1 fluorescence, basal, 24 h, 100 nL, profiling panel (AID 1138); settings: higher = more signal;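 note: A549 lung adenocarcinoma cells under basal conditions with no added stimulus; test concentration not given here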
[8] = tested on: Lefty1; assay: Lefty1 protein binding to printed compounds – biochemical, small-molecule microarray, 635/667 nm fluorescence, primary screen (AID 1139); settings: fluorescence 635/667, higher = more signal
[9] = tested on: wheat germ agglutinin (Triticum aestivum), Alexa647-labelled; assay: Alexa647-WGA lectin binding to printed small molecules – biochemical, small-molecule microarray, 635/667 nm fluorescence, artefact control for SMM control-protein annotation, profiling panel (AID 1140); settings: WGA-A647 binding, 635 nm fluorescence, higher = more signal;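 note: score merges 667 nm feature emission with signal to noise over triplicate slides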
[10] = target: Luciferin 4-monooxygenase (Photinus pyralis) (UniProt P08659); assay: inhibition of purified Photinus pyralis luciferase – biochemical, luminescence, purified enzyme, 2006 set, primary screen (AID 1141); settings: purified firefly luciferase, SteadyGlo luminescence, 30 min; higher = more signal, called active from +8 up or from −8 down;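 note: cell-free assay with purified firefly luciferase at 100 ng per well in PBS; test concentration not given here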
[11] = tested on: Wnt5a (protein binding on small-molecule microarray); assay: small molecules binding Wnt5a protein – biophysical, small-molecule microarray, 635/667 nm fluorescence, primary screen (AID 1142); settings: 635 nm fluorescence, higher = more signal;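 note: fluorescence read at 667 nm with signal to noise per printed feature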
[12] = ATP-based viability of Huh7 replicon cells – cell-based, CellTiter-Glo luminescence, basal, 48 h, cytotoxicity control for HCV replication inhibitor project, primary screen (AID 1143); settings: higher = more signal, called active from +8 up or from −8 down;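 note: Huh7 hepatoma cells carrying a hepatitis C replication reporter with no stimulus; test concentration not given here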
[13] = Pseudomonas biofilm growth suppression – PAO1 strain, BacTiter-Glo luminescence, LB-PBS, primary screen (AID 1144); settings: P. aeruginosa PAO1 biofilm, 12 h, higher = more signal
[14] = basal CRE-LacZ reporter activity in PC12 – cell-based, unstimulated, primary screen (AID 1145); settings: no forskolin, luminescence, 4.5 h, higher = more signal, called active from +8 up or from −8 down
[15] = forskolin-driven CRE-LacZ activity in PC12 – cell-based, CRE-LacZ reporter, forskolin-stimulated, primary screen (AID 1146); settings: luminescence, 4.5 h, higher = more signal, called active from +8 up or from −8 down;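 note: PC12 cells with 6xCRE LacZ reporter stimulated by forskolin 10 µM; beta-galactosidase reporter signal reflecting CREB driven transcription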
[16] = target: Streptavidin (Streptomyces avidinii) (UniProt P22629); assay: compounds binding control protein streptavidin – biophysical, small-molecule microarray, 635/667 nm fluorescence, artefact control for SMM compound annotation, primary screen (AID 1147); settings: higher = more signal;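 note: signal reflects streptavidin binding to arrayed compounds as a control protein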
[17] = probe aInhba binding on compound microarray – biochemical, small-molecule microarray, 635/667 nm fluorescence, primary screen (AID 1148); settings: higher = more signal;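 note: score merges 667nm spot fluorescence with signal-to-noise for antibody binding to printed compounds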
[18] = target: Torsin-1A (Homo sapiens) (UniProt O14656); assay: TOR1A wild-type binding on microarray – cell lysate, small-molecule microarray, lysate, 635/667 nm, primary screen (AID 1149); settings: COS7 hTOR1A-WT lysate, 635 nm fluorescence, higher = more signal
[19] = target: Torsin-1A (Homo sapiens) (UniProt O14656); assay: torsin A mutant lysate binding on microarrays – cell lysate, small-molecule microarray, COS7 lysate, 635/667 nm fluorescence, primary screen (AID 1150); settings: COS7 hTOR1A mutant lysate, 635 nm fluorescence, higher = more signal;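 note: score pools 667 nm emission and signal to noise measuring lysate protein binding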
[20] = tested on: Sonic hedgehog protein (Shh); assay: Sonic hedgehog microarray binding compounds – biochemical, small-molecule microarray, 635/667 nm fluorescence, primary screen (AID 1151); settings: 635 nm fluorescence, higher = more signal;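 note: Shh protein binding to compounds spotted on small-molecule microarray slides; score combines spot fluorescence intensity with signal-to-noise across triplicate slides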

Chain of Streptavidin (Streptomyces avidinii) (P22629 whole entry, looked up): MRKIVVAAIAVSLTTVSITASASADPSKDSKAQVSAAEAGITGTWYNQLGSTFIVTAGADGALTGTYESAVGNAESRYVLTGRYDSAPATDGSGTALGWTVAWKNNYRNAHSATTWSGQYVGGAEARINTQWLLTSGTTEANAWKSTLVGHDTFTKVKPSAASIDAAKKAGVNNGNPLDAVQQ
Chain of Fibroblast growth factor 2 (Homo sapiens) (P09038 whole entry, looked up): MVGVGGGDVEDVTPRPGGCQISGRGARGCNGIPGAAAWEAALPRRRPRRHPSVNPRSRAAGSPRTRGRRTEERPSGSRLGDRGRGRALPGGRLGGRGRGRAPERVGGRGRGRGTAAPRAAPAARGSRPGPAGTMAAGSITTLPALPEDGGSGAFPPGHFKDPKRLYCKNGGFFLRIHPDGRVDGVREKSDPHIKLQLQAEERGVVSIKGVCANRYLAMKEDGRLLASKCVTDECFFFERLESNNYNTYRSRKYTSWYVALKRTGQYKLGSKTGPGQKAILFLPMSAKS
Chain of Focal adhesion kinase 1 (Homo sapiens) (Q05397 whole entry, looked up): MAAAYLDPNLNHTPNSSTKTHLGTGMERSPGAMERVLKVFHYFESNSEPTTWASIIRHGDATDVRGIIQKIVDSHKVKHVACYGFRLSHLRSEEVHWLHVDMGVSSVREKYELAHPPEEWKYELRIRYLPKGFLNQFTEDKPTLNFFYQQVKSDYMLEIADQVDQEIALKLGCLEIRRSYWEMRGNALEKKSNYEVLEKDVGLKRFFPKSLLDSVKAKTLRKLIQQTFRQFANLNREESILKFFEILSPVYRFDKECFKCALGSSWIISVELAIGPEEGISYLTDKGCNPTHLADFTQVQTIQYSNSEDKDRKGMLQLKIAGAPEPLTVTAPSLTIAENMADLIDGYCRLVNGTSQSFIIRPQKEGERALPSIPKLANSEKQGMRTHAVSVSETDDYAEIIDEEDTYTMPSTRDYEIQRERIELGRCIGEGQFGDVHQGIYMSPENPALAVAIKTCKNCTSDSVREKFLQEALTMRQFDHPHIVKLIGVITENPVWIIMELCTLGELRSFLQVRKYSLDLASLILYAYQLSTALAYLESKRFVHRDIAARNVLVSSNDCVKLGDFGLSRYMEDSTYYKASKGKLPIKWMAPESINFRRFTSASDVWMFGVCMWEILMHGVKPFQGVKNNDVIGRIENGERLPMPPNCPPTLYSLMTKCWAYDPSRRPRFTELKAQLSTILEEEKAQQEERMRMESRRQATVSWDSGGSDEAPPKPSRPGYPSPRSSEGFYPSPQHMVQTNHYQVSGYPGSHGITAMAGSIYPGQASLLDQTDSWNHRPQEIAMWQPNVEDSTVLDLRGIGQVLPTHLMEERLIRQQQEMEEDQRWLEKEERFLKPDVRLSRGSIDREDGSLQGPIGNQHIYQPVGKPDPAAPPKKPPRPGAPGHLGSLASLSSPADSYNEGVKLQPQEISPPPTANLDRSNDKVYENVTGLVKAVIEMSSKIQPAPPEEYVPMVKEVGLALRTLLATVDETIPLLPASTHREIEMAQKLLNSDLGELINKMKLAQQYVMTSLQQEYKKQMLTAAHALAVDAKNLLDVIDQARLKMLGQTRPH
Chain of Luciferin 4-monooxygenase (Photinus pyralis) (P08659 whole entry, looked up): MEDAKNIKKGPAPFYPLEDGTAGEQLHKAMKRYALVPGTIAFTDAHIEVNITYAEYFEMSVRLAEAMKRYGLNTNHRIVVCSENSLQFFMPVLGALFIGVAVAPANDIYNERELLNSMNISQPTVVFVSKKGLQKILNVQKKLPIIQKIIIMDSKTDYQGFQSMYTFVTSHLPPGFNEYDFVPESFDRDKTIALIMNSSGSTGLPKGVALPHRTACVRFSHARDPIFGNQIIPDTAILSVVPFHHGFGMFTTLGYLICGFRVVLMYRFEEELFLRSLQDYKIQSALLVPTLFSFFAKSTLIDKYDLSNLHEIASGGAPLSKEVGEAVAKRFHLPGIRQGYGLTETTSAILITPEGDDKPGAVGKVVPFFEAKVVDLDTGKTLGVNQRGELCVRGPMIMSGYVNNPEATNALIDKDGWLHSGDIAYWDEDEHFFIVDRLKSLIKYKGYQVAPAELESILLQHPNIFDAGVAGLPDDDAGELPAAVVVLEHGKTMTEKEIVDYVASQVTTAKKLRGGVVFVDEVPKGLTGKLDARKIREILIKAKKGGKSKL
Chain of Follistatin (Homo sapiens) (P19883 whole entry, looked up): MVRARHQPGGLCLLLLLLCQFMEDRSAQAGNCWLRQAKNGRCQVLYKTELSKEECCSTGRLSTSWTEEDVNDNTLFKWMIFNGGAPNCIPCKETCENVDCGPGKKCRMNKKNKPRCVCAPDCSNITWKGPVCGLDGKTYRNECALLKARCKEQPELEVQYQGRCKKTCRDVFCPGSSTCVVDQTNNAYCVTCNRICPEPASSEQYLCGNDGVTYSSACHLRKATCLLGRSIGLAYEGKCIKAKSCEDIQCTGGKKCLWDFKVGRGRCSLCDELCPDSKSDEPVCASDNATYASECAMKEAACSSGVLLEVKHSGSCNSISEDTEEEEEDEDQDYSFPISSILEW
Chain of Torsin-1A (Homo sapiens) (O14656 whole entry, looked up): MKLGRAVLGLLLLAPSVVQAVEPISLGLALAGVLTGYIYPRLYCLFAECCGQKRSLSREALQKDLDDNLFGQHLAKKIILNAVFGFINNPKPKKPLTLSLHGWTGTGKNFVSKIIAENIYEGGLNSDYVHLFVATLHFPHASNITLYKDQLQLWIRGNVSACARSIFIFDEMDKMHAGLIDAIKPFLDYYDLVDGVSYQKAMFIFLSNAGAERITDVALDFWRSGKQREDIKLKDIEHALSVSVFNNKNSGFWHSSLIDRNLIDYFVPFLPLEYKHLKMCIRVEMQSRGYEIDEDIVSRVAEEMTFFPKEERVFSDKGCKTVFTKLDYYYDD

Compound | composite z-score [1] | composite z-score [2] | composite z-score [3] | composite z-score [4] | composite z-score [5] | composite z-score [6] | z-score [7] | composite z-score [8] | composite z-score [9] | z-score [10] | composite z-score [11] | z-score [12] | z-score [13] | z-score [14] | z-score [15] | composite z-score [16] | composite z-score [17] | composite z-score [18] | composite z-score [19] | composite z-score [20]
CCCCC=C[C@@H](NC(=O)c1ccccc1)c1ccccc1 | 0.249 | 1.18 | 1.43 | 0.987 | 0.527 | -0.79 | -0.584 | 0.4 | 0.68 | 0.965 (inactive) | -0.275 | -0.598 (inactive) | -0.287 (inactive) | 0.969 (inactive) | 1.39 (inactive) | 1.89 | 0.162 | 0.128 | 0.0135 | -0.863
COCCOC(=O)N1C(=O)[C@@]2(c3cc(C#CCCO)ccc31)[C@H](C(N)=O)[C@H]1C(=O)O[C@H](c3ccccc3)[C@H](c3ccccc3)N1[C@@H]2c1ccc(OCCO)cc1 | 0.911 | 1.19 | 0.663 | 0.877 | 1.09 | 0.805 | -1.03 | 0.794 | 0.583 | -1.17 (inactive) | 0.622 | -0.869 (inactive) | -0.402 (inactive) | -0.141 (inactive) | -0.087 (inactive) | 0.438 | 0.0391 | 1.47 | 0.684 | 1.36
CCOC(=O)C[C@H]1[C@H](OC(=O)c2ccccc2-c2ccccc2)[C@@H](NC(=O)c2ccc3ccccc3n2)c2cc(OCCCO)ccc2N1C(=O)c1ccccc1 | -0.0974 | 0.378 | 0.185 | 0.322 | 0.782 | 0.16 | 0.628 | 0.634 | 0.857 | 0.272 (inactive) | 0.233 | -0.0416 (inactive) | 1.12 (inactive) | 2.57 (inactive) | 0.655 (inactive) | -0.197 | -0.0933 | -0.0653 | 0.182 | 1.37
Cc1ccccc1C(O)C1C=CC2C(=O)NC(=O)C2N1Nc1ccc(Cl)cc1Cl (stereo not given) | 0.817 | 1.18 | 0.276 | 0.866 | 0.802 | -0.344 | -1.06 | 0.518 | 0.951 | -1.08 (inactive) | -0.0864 | -0.702 (inactive) | -0.274 (inactive) | 1.01 (inactive) | -0.569 (inactive) | 0.878 | 0.319 | -0.192 | 0.244 | -0.232
CCCCCN1CC=CC23O[C@@H]4/C=C\CCC(C)OC(=O)C4[C@H]2C(=O)N(CCCCCCO)[C@@H]3C1=O (stereo not given in full) | 0.371 | 0.229 | 0.0767 | -1.31 | 0.0532 | -0.0946 | 1.03 | 0.744 | -0.65 | 0.0812 (inactive) | -0.399 | 0.259 (inactive) | -0.943 (inactive) | 0.467 (inactive) | 0.938 (inactive) | -0.749 | -0.153 | -0.96 | 0.109 | 0.758

— PubChem BioAssay
